Results published in PubChem BioAssay AID623868 (Vanderbilt High Throughput Screening Facility, 2012).
About 760 (36%) of roughly 2,100 compounds were called active.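 The calls were made as follows: active = thallium-flux fluorescence traces judged by eye to show enhanced or reduced glutamate response, manual score 1 or -1, so both directions (some results past the limit were not filed as active); inactive = the rest, including fluorescent or raised-baseline compounds.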 The list is a sample of the results.

Experiment: non-GIRK thallium flux modulation in mGlu8 cells, confirmation, counter-screen for GIRK activator project, cell-based, HEK-293 rmGlu8, no GIRK (AID 623868);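 also: extra codes mark interference with 3 for fluorescent and 4 for baseline rise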
Conditions: thallium flux fluorescence, at 10 µM, actives lie on both sides, codes: 1 enhancer, -1 blocker, 0 none, thallium stimulus containing EC20 glutamate

| SMILES | manual score |
| --- | --- |
| COc1cc(/C=C2\S/C(=N/S(=O)(=O)c3ccc(C)cc3)NC2=O)c([N+](=O)[O-])cc1OC | 0 (inactive) |
| O=C(Nc1nnc(-c2cccs2)o1)c1cccc(Oc2ccccc2)c1 | 1 (active) |
| COc1ccc(C)cc1NC(=O)Nc1ccccc1 | 0 (inactive) |
| Cc1ccccc1C(=O)Nc1ccccc1C(=O)N/N=C\c1ccco1 | 1 (active) |
| Cc1nnc2n(C3CCCCC3)c(=O)c3c4c(sc3n12)COC(C)(C)C4 | -1 (active) |
| Cc1ccc(C)c(NC(=S)c2nc3ccccc3s2)c1 | 1 (active) |
| Cc1ccc(-c2n[nH]c(=S)n2/N=C/c2cccs2)cc1 | 1 (active) |
| Cc1ccccc1NC(=S)NNC(=O)c1csc2c1CCC(C)C2 (centres undefined) | 1 (active) |
| CCN(CC)CC(O)COCCC12CC3CC(CC(C3)C1)C2 (centres undefined) | 0 (inactive) |
| C/C(=N\NC(=S)Nc1ccc(F)cc1)c1ccc2c(c1)OCCO2 | 1 (active) |
| C=C(C)C1CC=C(C)/C(=N/NC(=O)COc2cccc(C)c2)C1 (centres undefined) | 0 (inactive) |
| Cc1csc(SCC(=O)Nc2nc3ccccc3s2)n1 | 0 (inactive) |
| COc1ccccc1N1CCN(C(=O)CCn2c(=O)[nH]c3ccsc3c2=O)CC1 | 0 (inactive) |
| CCCC(=O)NC(c1cccs1)c1cc([N+](=O)[O-])c2cccnc2c1O (centres undefined) | 0 (inactive) |
| O=C(Nc1ccccc1-c1nnn(CC(=O)N2CCc3ccccc3C2)n1)C1CCC1 | -1 (active) |
| CC(C)N(C(=O)CSc1ncnc2sc(-c3ccccc3)cc12)C(C)C | 1 (active) |
| Cn1c(=O)cc(OCCCC(=O)NCc2ccc3c(c2)OCO3)c2ccccc21 | 0 (inactive) |
| Oc1ccc2ccc3cccc[n+]3c2c1 | 3 (inactive) |
| C/C(=N/NC(=O)c1cc(Cl)ccc1O)C12CC3CC(CC(C3)C1)C2 | 0 (inactive) |
| COc1ccccc1OCC(=O)Nc1sc2c(c1C(=O)NCC1CCCO1)CCC2 (centres undefined) | 0 (inactive) |
| O=C(Nc1cccc(-c2nnc(-c3ccccc3)o2)c1)C1CCCO1 (centres undefined) | 0 (inactive) |
| CC1CSc2ccccc2NC1=S (centres undefined) | 0 (inactive) |
| COc1ccc(-n2nnnc2SCC(=O)N2CCOCC2)cc1 | 0 (inactive) |
| Cc1onc(-c2c(F)cccc2Cl)c1C(=O)OCn1nnc2ccccc2c1=O | 0 (inactive) |
| O=C(c1cc(-c2ccccc2)on1)N1CCCC1 | 0 (inactive) |
| COc1ccc(C(=O)NC(=S)NCCO)cc1Br | 1 (active) |

| SMILES | manual score |
| --- | --- |
| O=C(Nc1nc(-c2ccccc2)c(-c2ccccc2)o1)c1ccc(F)cc1 | 1 (active) |
| CCOC(=O)C1CCN(C(=O)NC23CC4CC(CC(C4)C2)C3)CC1 | 0 (inactive) |
| CC(C)CCNC(=O)C(C)N(C(=O)Cn1nnc(-c2ccc(F)cc2)n1)C1CCCC1 (centres undefined) | 0 (inactive) |
| C=C(C)CNC(=S)Nc1cccc2cnccc12 | 0 (inactive) |
| Cc1ccnc(NC(=S)NC(=O)/C=C/c2ccco2)c1 | 0 (inactive) |
| Cc1noc(C)c1CSc1nc2ccccc2c(=O)n1-c1ccc(F)cc1F | 0 (inactive) |
| O=C(NN=C(Cc1ccccc1)Cc1ccccc1)c1ccc(F)cc1 | 0 (inactive) |
| CCC(/C=N/NC(=O)C1COc2ccccc2O1)CC (centres undefined) | 0 (inactive) |
| COc1ccc(CNC(=O)CSCc2ccccc2Cl)cc1 | -0.5 (inactive) |
| COc1ccc(C2CC(c3ccc(Cl)c(Cl)c3)Nc3nc(N)nn32)cc1 (centres undefined) | 0 (inactive) |
| Cc1ccc(N=C2CCCN2Cc2ccccc2)c(C#N)c1 | -1 (active) |
| C/C(=N\NC(=S)NC(C)C)c1ccc(Cl)s1 | 1 (active) |
| O=C(Cc1csc(Nc2nc(=S)[nH]c3ccccc23)n1)NCc1cccc(Cl)c1 | 1 (active) |
| Oc1cccc(NC(=S)Nc2ccc(SC(F)F)cc2)c1 | 0 (inactive) |
| O=C(NCCSc1c[nH]c2ccccc12)c1ccco1 | 0 (inactive) |
| CC12CC3CC(C)(C1)CC(C(=O)NC(=S)N1CCOCC1)(C3)C2 | 1 (active) |
| CCc1c(C)nc(SCC(=O)N2CCc3ccccc32)[nH]c1=O | 0 (inactive) |
| Cc1[nH]n(-c2cccc3ccccc23)c(=O)c1/C=N/c1sc2c(c1C#N)CCC2 | 1 (active) |
| CCOc1ccc(-c2nc(-c3ccncc3)no2)cc1OCC | 0 (inactive) |
| COCCn1c(=S)[nH]c2cc(C(=O)N3CCN(c4ccc(F)cc4)CC3)ccc2c1=O | 0 (inactive) |
| Cc1cc(N2CCN(c3ccccc3)CC2)nc(NCc2ccccc2)n1 | 0 (inactive) |
| CC(C)CNC(=S)NC(=O)c1ccc([N+](=O)[O-])cc1 | 1 (active) |
| O=C(NNc1ncc(C(F)(F)F)cc1Cl)c1c(Cl)cccc1Cl | 0.5 (inactive) |
| O=C(Nc1ccc(OCC(=O)N2CCC(Cc3ccccc3)CC2)cc1)c1ccco1 | 0 (inactive) |
| O=c1oc(-c2ccc(Br)o2)nc2ccccc12 | 0 (inactive) |
| Clc1cccc(CSc2nc3ccncc3[nH]2)c1 | 0 (inactive) |

| SMILES | manual score |
| --- | --- |
| Cc1ccc(C)c(OCC(O)CN2C(C)CCCC2C)c1 (centres undefined) | 0 (inactive) |
| CCNC(=O)NC(=O)COC(=O)CCCSc1nc2ccccc2[nH]1 | 0 (inactive) |
| Cc1ccc(S(=O)(=O)N/N=C/c2ccc(OC3CSC3)cc2)cc1 | 0 (inactive) |
| CCCCn1c(SCc2nc(N)nc(Nc3ccccc3C)n2)nc2ccccc2c1=O | 0 (inactive) |
| CCOC(=O)c1c(C)c(C(=O)N2CCc3ccccc3C2)c(C)n1CC | 0 (inactive) |
| Oc1cccc(Nc2nc(NCC3CCCO3)c3ccccc3n2)c1 (centres undefined) | 0 (inactive) |
| COc1ccc(CCNC(=O)CSc2nnc(-c3ccc(F)cc3)c3ccccc23)cc1OC | -1 (active) |
| O=c1c(-c2ccc(Cl)cc2)[n+]([O-])c2ccccc2n1O | 1 (active) |
| CC1CCN(C(C(=O)Nc2ccc3c(c2)OCO3)c2ccccc2)CC1 (centres undefined) | 0 (inactive) |
| O=C(/C=C/c1ccccc1)NC(NC(=S)Nc1cccc(O)c1)C(Cl)(Cl)Cl (centres undefined) | 3 (inactive) |
| COC(=O)c1ccccc1NC(=S)NC(=O)c1ccc(C)cc1 | 1 (active) |
| O=C(NC(=S)NCc1ccccc1)c1ccccc1F | 1 (active) |
| COc1cccc(NC(=O)COc2ccc(C)cc2)c1 | 0 (inactive) |
| O=C(NNc1nc2ccccc2nc1C(F)(F)F)c1ccccc1 | 1 (active) |
| CN1C(=O)C2(C(C#N)=C(N)N(c3cc(Cl)cc(Cl)c3)C3=C2C(=O)CCC3)c2ccccc21 (centres undefined) | -1 (active) |
| CCCSc1nc2sc3c(c2c(=O)[nH]1)CCN(Cc1ccccc1)C3 | 3 (inactive) |
| COC(=O)c1ccc(-n2c(C)cc(C(=O)CSc3ccc(NC(C)=O)cc3)c2C)cc1 | 0 (inactive) |
| N#CCCN(Cc1ccccc1)C(=S)NC(=O)c1ccccc1 | 1 (active) |
| CCOC(=O)C(C)Sc1nnc(-c2c[nH]c3ccccc23)n1C (centres undefined) | 0 (inactive) |
| Cc1ccc(NC(=O)CSc2nccn2C)cc1S(=O)(=O)N1CCOCC1 | 0 (inactive) |
| Cc1ccccc1NC1=C(Cl)C(=O)OC1OC(=O)c1ccco1 (centres undefined) | -1 (active) |
| Cc1ccc(Cl)cc1NC(=S)NCc1cccn1C | 0 (inactive) |
| O=C(Nc1nnc(-c2ccccc2Cl)o1)c1ccc(S(=O)(=O)N2CCCCCC2)cc1 | 1 (active) |
| COc1cccc(NC(=O)Cn2nnc(C(=O)Nc3ccccc3)c2N)c1 | 0 (inactive) |
| O=c1c2ccccc2[nH]c(=S)n1C1CCCCC1 | 1 (active) |
| O=C(NC(=S)NCCC1=CCCCC1)c1cncc(Br)c1 | 1 (active) |

| SMILES | manual score |
| --- | --- |
| Cc1ccc(N2CC(C(=O)Oc3cccc(N4C(=O)CCC4=O)c3)CC2=O)cc1 (centres undefined) | 0 (inactive) |
| N/C(=N\OC(=O)Cc1ccccc1)c1ccc(Br)cc1 | 0 (inactive) |
| CC12CC3(C)CC(C)(C1)CC(C(=O)NC(=S)N1CCOCC1)(C2)C3 | 1 (active) |
| NS(=O)(=O)c1ccc(CCNC2CC(=O)N(Cc3ccccc3)C2=O)cc1 (centres undefined) | 0 (inactive) |
| CC(/C=N/NC(=O)c1c(Br)cnn1C)=C\c1ccccc1 | 0 (inactive) |
| N=C1/C(=C/c2cccs2)C(=O)N=C2SN=C(SCc3ccccc3)N12 | 1 (active) |
| CCNC(=S)N/N=C/c1c(Cl)cccc1Cl | 1 (active) |
| CN1CCN(CC(=O)N2c3ccccc3C(C)(c3ccccc3)CC2(C)C)CC1 (centres undefined) | 0 (inactive) |
| COc1ccccc1C(=O)NNC(=S)NC(=O)c1ccco1 | 1 (active) |
| CCOC(=O)c1ccc(CNCc2ccc(Br)cc2)cc1 | 0 (inactive) |
| CCN(c1ccc2c(c1)OCO2)S(=O)(=O)c1cc(Br)cc2c1N(C(=O)C1CC1)CC2 | 0 (inactive) |
| CC12CC3CC(C)(C1)CC(C(=O)NC(=S)N1CCCCC1)(C3)C2 | 1 (active) |
| S=c1[nH]nc(-c2cc3ccccc3o2)n1Cc1ccccc1 | 1 (active) |
| Cc1cc(C)nc(N(C#N)Cc2ccc(Br)cc2)n1 | 0 (inactive) |
| Cc1oc(-c2ccccc2F)nc1CS(=O)(=O)CC(=O)NCCN(C)C1CCCCC1 | 0 (inactive) |
| COC(=O)c1ccc(NS(=O)(=O)c2ccc(SC)cc2)cc1 | 0 (inactive) |
| CC(C)Sc1nc2c(c(=O)[nH]1)C(c1cccs1)C1=C(CC(C)(C)CC1=O)N2 (centres undefined) | -1 (active) |
| COc1ccc(OC)c(C2C(C(=O)c3cc4ccccc4o3)=C(O)C(=O)N2c2cc(C)on2)c1 (centres undefined) | -1 (active) |
| O=C(c1cccc(F)c1)N1CCN(C(=O)c2cc(-c3ccc(Cl)cc3Cl)on2)CC1 | 0 (inactive) |
| CCCC(=O)Nc1ccc(NC(=O)C2CC2)cn1 | 0 (inactive) |
| C/C(CC(=O)NCC(C)C)=N\NC(=O)COc1cc(C)c(Br)cc1Br | 0 (inactive) |
| CCCCNC(=S)NC(=O)c1ccccc1Br | 1 (active) |
| CCCc1nc2ccccc2c(=O)n1/N=C/c1c(C)[nH]n(-c2ccc(C)cc2)c1=O | 1 (active) |
| Fc1ccc(NC(=S)NN=C2CCCCCC2)cc1 | 1 (active) |
| Cc1nnc(NC(=O)c2ccco2)s1 | 0 (inactive) |
| COC(=O)c1ccc(NC(=O)C23CC4CC(C2)CC(n2cncn2)(C4)C3)cc1 | 0 (inactive) |
